TMEM16A act: activators or potentiators of mouse TMEM16A chloride channel; B-score at 10 µM; Q8BHY3; HEK293 TMEM16A/YFP-H148Q/I152L, iodide quench fluorescence; active compounds read low; hit rate 0.3% among 340,000;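 active = fluorescence-ratio B-score plate-corrected deviation score at least 3 library SD below zero, with starting fluorescence score within 5 deviations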;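 also: channel opened by trigger with iodide after compound preincubation; score built on the fluorescence ratio of max minus min over baseline; more negative score means more quench and so TMEM16A activation or potentiation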
Target sequence (Q8BHY3 whole entry, looked up): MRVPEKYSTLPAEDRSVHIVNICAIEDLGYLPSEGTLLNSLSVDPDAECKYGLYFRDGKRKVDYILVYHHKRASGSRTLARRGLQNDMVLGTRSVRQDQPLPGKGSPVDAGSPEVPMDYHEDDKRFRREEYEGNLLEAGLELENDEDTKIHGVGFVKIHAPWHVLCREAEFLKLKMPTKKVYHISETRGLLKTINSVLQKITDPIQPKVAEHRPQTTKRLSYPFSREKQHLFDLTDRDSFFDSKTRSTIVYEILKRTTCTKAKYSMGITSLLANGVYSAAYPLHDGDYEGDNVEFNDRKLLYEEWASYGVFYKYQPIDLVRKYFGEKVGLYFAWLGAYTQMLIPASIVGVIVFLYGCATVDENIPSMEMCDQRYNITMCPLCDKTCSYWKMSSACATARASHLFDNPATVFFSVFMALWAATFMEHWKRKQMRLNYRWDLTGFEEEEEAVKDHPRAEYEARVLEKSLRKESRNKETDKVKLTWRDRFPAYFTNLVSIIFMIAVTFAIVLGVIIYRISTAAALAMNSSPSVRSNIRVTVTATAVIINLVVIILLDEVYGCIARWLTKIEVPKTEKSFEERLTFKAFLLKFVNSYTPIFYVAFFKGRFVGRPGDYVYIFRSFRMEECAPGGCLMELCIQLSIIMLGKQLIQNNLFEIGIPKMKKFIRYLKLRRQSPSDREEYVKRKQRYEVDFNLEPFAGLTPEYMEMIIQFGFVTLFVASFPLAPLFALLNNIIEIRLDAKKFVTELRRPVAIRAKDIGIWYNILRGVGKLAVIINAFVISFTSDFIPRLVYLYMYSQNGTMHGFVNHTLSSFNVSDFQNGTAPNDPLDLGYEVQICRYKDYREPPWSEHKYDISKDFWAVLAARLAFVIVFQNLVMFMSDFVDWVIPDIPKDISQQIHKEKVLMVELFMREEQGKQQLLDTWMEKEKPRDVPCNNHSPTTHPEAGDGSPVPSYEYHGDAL
aSyn 5UTR inh: 5' untranslated region of α-synuclein, MLPCN primary screen. alpha-synuclein 5'UTR reporter, inhibitor activity. inhibition, % (tested at 7.5 µM). hit rate 0.82% among 300,000; in the data active = inhibition above about 60%;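 also: H4 neuroglioblastoma cells stably carrying SNCA 5'UTR luciferase fusion; 0% = DMSO wells and 100% = positive control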
KLF5 inh: suppresses KLF5 promoter-driven expression; inhibition, % at 5 µM; DLD-1 KLF5 promoter-luciferase reporter, luminescence; hit rate 0.23% among 290,000;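 active = inhibition above a per-plate limit of that plate's mean compound inhibition plus 3 SD, cut at about 60% in these data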;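 also: 0% = DMSO wells and 100% = LY294002 at 200 µM; higher means less KLF5 promoter-driven luciferase light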
Jurkat NFkB inh: lowers PMA/ionomycin-induced NF-kB signal in Jurkat cells | PMA/ionomycin-induced NF-kB luciferase reporter, luminescence | inhibition, % at 4 µM | hit rate 0.53% among 330,000; in the data active = inhibition above about 50%
697 NFkB inh: inhibitors of the PMA/ionomycin-induced NF-kB reporter in 697 B cells; 697 B-cell NF-kB luciferase reporter, 16 h; inhibition, % at 4 µM; hit rate 0.33% among 330,000; AID 435022; in the data active = inhibition above about 35%
ANO1 block: mouse TMEM16A channel inhibition, primary screen; HEK293 TMEM16A/YFP iodide influx fluorescence, ionomycin; normalized B-score (activity score, 25-100; higher = stronger inhibition) at 10 µM; hit rate 1.2% among 310,000; AID 588511;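 active = ratio plate-corrected score three or more library SD toward inhibition, starting fluorescence score within five deviations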;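 also: score derived from kinetic fluorescence span divided by baseline fluorescence per well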
Active calls of the source: *; i = inactive; . = not tested or not shown. In the library only some 2.5% were active in any assay of this set; here they are far more common.

SMILES	TMEM16A act	aSyn 5UTR inh	KLF5 inh	Jurkat NFkB inh	697 NFkB inh	ANO1 block
CCn1c(SC)nnc1C1CCN(CC(=O)Nc2ccccc2N2CCOCC2)CC1	i	11	-15	8	1	i
COC(=O)c1nn(-c2ccc(-c3ccccc3)cc2)cc1O	i	67*	-47	-84	-149	i
O=C(NN1C(=O)/C(=C\c2ccc(O)c([N+](=O)[O-])c2)SC1=S)c1ccccc1Cl	-5.5*	1	-3	-3	1	i
CC1CCN(CC(O)COc2ccc(-c3ccccc3)cc2)CC1 (stereo unspecified)	i	-14	-3	15	-13	i
CCCCN(C(=O)c1ccc(-c2ccc(Cl)cc2)o1)c1c(N)n(CCC)c(=O)[nH]c1=O	i	.	.	-12	11	.
Cc1ccccc1NC(=O)CCN1CCN(Cc2ccccc2)CC1	i	2	-27	-10	6	i
Cc1ccc(C(=O)NNC(=S)NC(=O)c2ccccc2)cc1	i	15	.	-16	-24	100*
CCC(=O)N1CCc2cc(S(=O)(=O)N(CC)c3cccc(C)c3)ccc21	i	19	-22	-9	-31	i
CCCCNC(=O)C1CCC(CNc2nc(=S)[nH]c3ccccc23)CC1 (stereo unspecified)	i	27	-1	5	18	i
CC(=O)c1cccc(NC(=O)CSc2ccc(-c3ccccn3)nn2)c1	i	69*	-16	23	-11	i
Nc1ccc(N2CCCCC2)cc1N1CCCCC1	i	85*	-15	-8	-50	i
COc1ccc(CN2CCN(C(=O)c3cccnc3)CC2)cc1Br	i	12	-32	-2	4	i
CCS(=O)(=O)c1ccc(OC)c(N=Nc2ccc(O)c3ncccc23)c1	i	66*	-10	6	-20	i
Cc1ccc(C(=O)NCCc2ccncc2)cc1	i	-114	-40	-55	-20	i
Cc1cc(N2CCN(c3ccc([N+](=O)[O-])c4cccnc34)CC2)c2ccccc2n1	i	84*	-23	22	-61	i
CC(=O)c1ccc(S(=O)(=O)Nc2c(C)nn(C)c2C)cc1	i	.	.	2	-5	.
CCOc1ccccc1OCC(=O)N/N=C(\C)Cc1ccc(OC)cc1	i	87*	55	-2	13	i
O=C(c1cccc(-n2cccc2)c1)N1CCN(S(=O)(=O)c2ccccc2Br)CC1	i	.	.	16	10	.
O=C1CC(c2ccccc2F)c2cc3c(cc2N1)CCC3 (stereo unspecified)	i	65*	-8	42	-25	i
COc1ccc(/C=N/Nc2cc(C)nc3ccccc23)cc1	i	-85	-60	-55	-38	i
Cc1ccc(OCc2occc2C(=O)O)cc1	i	.	.	.	.	.
CCN(CC)CCSc1nc2ccccc2n1Cc1ccccc1	i	-12	-22	-19	-61	i
CC(=O)Nc1ccc(Nc2nc(C)c([N+](=O)[O-])c(N(C)c3ccccc3)n2)cc1	i	86*	-15	4	-22	i
O=C1CC(c2cccnc2)c2cc3c(cc2N1)OCCO3 (stereo unspecified)	i	37	-2	6	3	i
Cn1c(Sc2ccc(Br)cc2)c(C=O)c2ccccc21	i	10	-29	17	-5	100*
SMILES	TMEM16A act	aSyn 5UTR inh	KLF5 inh	Jurkat NFkB inh	697 NFkB inh	ANO1 block
Cc1ccnc2c1ccc1ccccc12	i	-22	-2	-2	9	i
C/C(=N\NC(=O)c1nc2ccccn2c1C)c1cc2ccccc2o1	i	-27	-22	-10	4	i
CCOC(=O)CCC(=O)NNC(=O)c1ccc(NC(=O)c2ccccc2)cc1	-6.8*	-2	11	5	20	i
Cc1ccc2nc(SCn3nnc4ccccc4c3=O)[nH]c2c1	i	-139	-151	-115	-116	i
COC(=O)c1scc(C)c1NC(=O)Nc1ccccc1	i	7	5	-12	11	25*
CCOc1ccc(CNC(=O)C2Cc3cc(S(=O)(=O)N4CCCC4)ccc3N2C(C)=O)cc1 (stereo unspecified)	i	7	-24	8	23	i
Cc1cc(C)n2c(Nc3ccc4c(c3)OCCO4)c(-c3ccco3)nc2n1	.	.	-25	.	.	.
C#CCOCCOCCOCCNc1nc(N2CCN(C(=O)CCCCCCCCCCNC(=O)Cn3cc(C[C@@H](C)O)nn3)CC2)nc(N2CCN(C(=O)CCCCCCCCCCNC(=O)[C@H](CCCN=C(N)N)n3cc(C[C@@H](C)CC)nn3)CC2)n1	-26*	-85	.	5	1	i
COc1ccc(-c2csc(=NCCO)n2-c2ccccc2)cc1	i	-99	-98	.	.	25*
COC(=O)c1cccc(Oc2cccc(C(F)(F)F)c2)n1	i	9	-11	11	-6	i
COCCNC(=O)Cn1ncc2ccsc2c1=O	-11*	1	-30	-2	1	i
COC(=O)c1ccc2c(c1)C(=O)/C(=C/c1ccc(O)cc1)O2	i	-118	-3	.	.	i
O=C(CCCc1nc2ccccc2s1)NNC(=O)CCN1CCN(Cc2ccccc2)CC1	-22*	32	-6	-4	6	i
COc1ccccc1C(=O)Nc1ccccc1SC(=O)c1ccccc1OC	i	-112	-89	-27	-95	i
O=C(NCc1ccc(F)cc1)C(C(=O)NCc1ccc(F)cc1)c1ncc(C(F)(F)F)cc1Cl	-7.3*	20	4	15	4	i
Cc1c(C(=O)OC2CCCCC2)[nH]c2c1C(=O)CC(C)(C)C2	i	-52	-14	-33	-102	i
Cc1csc(NC(=O)CSc2ncnc3c2cnn3-c2ccccc2Cl)n1	i	-37	5	-19	15	100*
COc1ccc(C2=NN(C(=O)CSc3nnc(C)n3C)C(c3ccco3)C2)cc1 (stereo unspecified)	i	-14	-3	6	-2	i
COc1ccc(CN2CCCCCC2)cc1Br	i	-16	-34	-2	6	i
Cn1cc(/C=C2\SC(=O)NC2=S)c2ccccc21	-4.6*	21	-8	-9	-10	i
